Drawing on PubChem BioAssay, this text covers composite z-score and composite Z-score for 13 compounds.

One experiment addresses Albumin (Bos taurus) (UniProt P02769). As to the kind of experiment: bovine serum albumin binders on microarray, profiling panel, artefact control for SMM control protein annotation, biochemical, small-molecule microarray, Alexa647 label, 635/667 nm fluorescence (AID 1118).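 Also: score merges 667 nm emission intensity and signal-to-noise per printed compound spot.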 The following applies: BSA-A647 binding, fluorescence 635 nm, higher = more signal.
Experiment [1] in a line: small-molecule microarray binders of probe aXIP, primary screen, biochemical, NeuroSMM set, 635/667 nm fluorescence (AID 1119).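 Also: probe is the protein aXip251-270 applied at 1 µg/mL to compound-printed slides; binding of probe to printed compounds measured as 667 nm fluorescence plus signal to noise.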 The following applies: higher = more signal, called active from +8 up or from −8 down.
A short description of experiment [2]: small-molecule binders of probe aNOTCH3, primary screen, biochemical, small-molecule microarray, 635/667 nm fluorescence (AID 1120).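 Also: probe is a biotin-tagged antibody raised against NOTCH3 rather than NOTCH3 protein; score merges spot fluorescence near 667 nm with spot signal to noise.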 The following applies: higher = more signal.
A short description of experiment [3]: small-molecule binders of probe aNOTCH2, primary screen, biochemical, small-molecule microarray, 635/667 nm fluorescence (AID 1121).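 Also: score merges feature fluorescence read at 667 nm with its signal to noise.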 As to conditions: higher = more signal.
Experiment [4] addresses Carbonic anhydrase 2 (Homo sapiens) (UniProt P00918). Kind of experiment: CAII small-molecule binders, profiling panel, biochemical, small-molecule microarray, Alexa647-labelled CAII (AID 1122). As to conditions: CAII-A647 binding fluorescence, higher = more signal.
Experiment [5] can be described thus: COS7 lysate on small-molecule microarray, probe aHis, 635 nm (AID 1123).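 Also: z-score combines 667nm fluorescence intensity with signal-to-noise per printed compound spot.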 The following applies: COS7 cell lysate, fluorescence, higher = more signal.
Experiment [6] can be described thus: compound binding in COS7 lysate, probe aLAP1, primary screen, cell lysate, small-molecule microarray (AID 1124).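 Also: lysate comes from COS7 cells expressing LAP1 and is applied at 0.3 µg/mL; score merges spot fluorescence near 667 nm with signal-to-noise over triplicate slides.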 As to conditions: probe aLAP1, fluorescence, higher = more signal.
In another experiment the test system is Sam68 (KHDRBS1). Kind of experiment: Sam68 small-molecule binders, primary screen, biochemical, small-molecule microarray, 635 nm fluorescence (AID 1125).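 Also: score merges 667 nm channel intensity with signal to noise over triplicate slides.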 The following applies: small-molecule microarray binding, higher = more signal.
Experiment [7] concerns Chordin-like protein 2 (CHRDL2). Kind of experiment: CHRDL2 small-molecule binders, primary screen, biochemical, small-molecule microarray, 635 nm fluorescence (AID 1126).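 Also: printed compound slides probed with Chrdl2 protein at 4 µg/mL for 1 h at 4 C; score merges 667 nm emission intensity with signal to noise over three replicate slides.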 The following applies: small-molecule microarray binding, fluorescence 635 nm; higher = more signal.
In experiment [8] the target is Concanavalin-A (Canavalia ensiformis) (UniProt P02866). As to the kind of experiment: ConA small-molecule binders, primary screen, artefact control for SMM control protein annotation, biochemical, small-molecule microarray, Alexa647 label, 635 nm (AID 1127).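 Also: z combines 667 nm emission intensity with signal-to-noise across three replicate slides.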 As to conditions: ConA-A647 binding fluorescence, higher = more signal.
Sequence of Concanavalin-A (Canavalia ensiformis) (P02866 whole entry, looked up): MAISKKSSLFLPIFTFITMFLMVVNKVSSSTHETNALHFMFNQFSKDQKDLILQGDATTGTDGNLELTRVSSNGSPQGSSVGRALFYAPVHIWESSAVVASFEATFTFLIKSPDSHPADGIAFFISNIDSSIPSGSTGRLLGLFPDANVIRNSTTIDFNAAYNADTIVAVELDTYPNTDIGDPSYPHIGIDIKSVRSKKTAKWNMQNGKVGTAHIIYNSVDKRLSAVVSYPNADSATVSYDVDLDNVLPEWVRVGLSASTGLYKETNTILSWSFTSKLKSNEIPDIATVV

Each structure is given as a SMILES string. Several values for one entry are separate records, joined by “and”; a condition that tells them apart may be missing. Equal values may be shown once. Activity calls are given as the source filed them.

Sequence of Albumin (Bos taurus) (P02769 whole entry, looked up): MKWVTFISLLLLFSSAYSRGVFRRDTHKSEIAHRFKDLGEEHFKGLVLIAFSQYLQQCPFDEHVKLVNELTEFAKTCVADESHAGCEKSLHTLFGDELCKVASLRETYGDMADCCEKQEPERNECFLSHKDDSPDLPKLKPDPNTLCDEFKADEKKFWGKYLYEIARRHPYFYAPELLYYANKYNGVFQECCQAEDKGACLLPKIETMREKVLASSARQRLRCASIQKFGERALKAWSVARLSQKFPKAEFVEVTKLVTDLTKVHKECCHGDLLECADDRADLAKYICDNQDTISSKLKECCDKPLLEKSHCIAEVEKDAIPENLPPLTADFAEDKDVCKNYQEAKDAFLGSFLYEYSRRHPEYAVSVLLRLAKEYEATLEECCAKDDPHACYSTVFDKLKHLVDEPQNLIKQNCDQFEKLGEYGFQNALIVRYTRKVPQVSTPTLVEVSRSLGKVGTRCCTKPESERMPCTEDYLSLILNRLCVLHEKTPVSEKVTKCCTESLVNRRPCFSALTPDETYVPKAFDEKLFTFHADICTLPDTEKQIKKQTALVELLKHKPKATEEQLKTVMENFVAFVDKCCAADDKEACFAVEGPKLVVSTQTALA

Turning to `CN1C(=O)C2CC=C([C@H]3Oc4ccccc4S(=O)(=O)N4CCC[C@@H]34)CC2C1=O` (stereo not given in full), the composite z-score with Albumin (Bos taurus) is -0.75 and -0.505; in experiment [2] it was -0.182 and -0.173; in experiment [3], -0.14 and -0.084; in experiment [4], -0.296 and -0.322; in [5], -0.616 and -0.564; in experiment [6], 0.892 and -0.263. The composite z-score in the experiment on Sam68 (KHDRBS1) is -1.08 and -1.56; in experiment [7], -0.144 and 0.153; in experiment [8] it was -0.476 and -1.05. Also, the composite Z-score in [1] is 0.183 (inactive) and -0.213 (inactive).

On to `COC(=O)[C@@]1(Cc2ccccc2)[C@H]2c3cc(C(=O)N(C)C)n(Cc4ccc(C)c(F)c4F)c3C[C@H]2CN1C(=O)c1ccccc1`, for which the composite z-score with Albumin (Bos taurus) is 0.821 and 0.859; in experiment [2] it was 0.141 and 1.27; in experiment [3], 0.106 and -0.0977; in experiment [4], 0.72 and 0.653; in experiment [5], 2.51 and 2.94; in experiment [6] it was 0.289 and 0.612. Also, the composite z-score was 0.998 and 1.34 in the experiment on Sam68 (KHDRBS1); -1.32 and -0.528 in experiment [7]; 0.201 and 1.18 in [8]. Also, the composite Z-score in experiment [1] is 0.392 (inactive) and -0.26 (inactive).

As for `C=CCN(C(=O)C(c1cccs1)N(C(=O)/C=C\C(=O)O)C(C)(C)CO)C(C)(C)C` (stereo not given), the composite z-score is 0.649 and 0.333 with Albumin (Bos taurus); -0.289 and -0.358 in experiment [2]; -0.172 and -0.0728 in [3]; 0.786 and 0.805 in [4]; 0.414 and 0.831 in experiment [5]; -0.68 and 0.64 in experiment [6]. For the same compound, the composite z-score is 0.0206 and -0.225 with Sam68 (KHDRBS1); -1.43 and -1.27 in [7]; -0.625 and -0.54 in experiment [8]. For the same compound, the composite Z-score in [1] is -1.12 (inactive) and 0.108 (inactive).

For `C=C[C@@H](OC)[C@H](O)c1ccc(OC)c(O)c1`, the composite z-score with Albumin (Bos taurus) is 0.346 and 0.226; in [2], -0.0044 and -0.521; in [3], -0.0212 and -0.163; in [4] it was -0.189 and 0.232; in [5], -0.0302 and 0.043; in experiment [6], -0.37 and -0.649. The composite z-score with Sam68 (KHDRBS1) was 0.043 and -0.955; in experiment [7], 1.11 and -0.52; in experiment [8], -0.847 and -1.4. The composite Z-score in experiment [1] was 0.767 (inactive) and -1.19 (inactive).

For `C[C@@H](ON=C1[C@H]2CCn3c(=O)n(-c4ccccc4)c(=O)n3[C@H]2[C@H](O)[C@@H]2O[C@H]12)c1cn([C@H](CO)Cc2ccccc2)nn1`, the composite z-score in the experiment with Albumin (Bos taurus) is 0.0073; in [2] it was -0.216; in [3], -0.17; in experiment [4], -0.0324; in [5], 0.392; in experiment [6], 0.012. For the same compound, the composite z-score in the experiment on Sam68 (KHDRBS1) is 0.209; in experiment [7], 0.353; in experiment [8] it was 0.349. In experiment [1], the composite Z-score was 0.116 (inactive).

Consider `CC[C@@H]1C(Sc2ccccc2)C(C(=O)O)[C@H](c2ccc(C)cc2)N1S(=O)(=O)c1ccc(C)cc1` (stereo not given in full), for which the composite z-score in the experiment with Albumin (Bos taurus) is 0.978 and 0.899; in [2], 0.411 and -0.022; in experiment [3], 0.0739 and -0.0635; in [4], 0.232 and 0.755; in experiment [5], 0.893 and 2.52; in experiment [6], 0.541 and 0.418. The composite z-score in the experiment on Sam68 (KHDRBS1) was 1.33 and 1.3; in experiment [7] it was -0.682 and -0.367; in experiment [8] it was 1.22 and 1.09. Also, in experiment [1], the composite Z-score is 0.242 (inactive) and 1.85 (inactive).

For `COCn1c2ccccc2c2nnc(C(C)=O)nc21`, the composite z-score with Albumin (Bos taurus) is -0.565 and -0.0926; in experiment [2] it was -0.0647 and 0.106; in experiment [3] it was -0.131 and -0.126; in experiment [4], 0.158 and -0.258; in experiment [5] it was -0.0769 and 0.263; in [6] it was 0.325 and 0.155. For the same compound, the composite z-score was 0.132 and 0.584 in the experiment with Sam68 (KHDRBS1); 0.488 and 0.54 in experiment [7]; 0.133 and -0.0846 in [8]. The composite Z-score in experiment [1] is -0.158 (inactive) and -0.123 (inactive).

In the case of `Cc1ccc(S(=O)(=O)N[C@H]2COC(=O)[C@@H](Cc3ccccc3)NC(=O)[C@@H](C)COC(=O)CC=C[C@@H]2C)cc1`, the composite z-score was -0.92 and -0.489 with Albumin (Bos taurus); -0.279 and -0.132 in [2]; -0.162 and -0.185 in experiment [3]; -0.363 and 0.129 in experiment [4]; -0.902 and 0.614 in experiment [5]; -0.221 and -0.16 in [6]. The composite z-score with Sam68 (KHDRBS1) is -0.309 and 0.663; in experiment [7], 0.748 and 0.691; in experiment [8], 0.117 and 0.0745. In addition, in experiment [1], the composite Z-score is 0.103 (inactive) and 0.304 (inactive).

With `C=CCN(C(=O)C1N(CCOCCO)C(=O)C2C(C(=O)O)C3C=CC21O3)C(C)(C)C` (stereo not given), the composite z-score with Albumin (Bos taurus) is 0.106 and -0.502; in experiment [2], -0.465 and -0.469; in experiment [3], -0.116 and -0.153; in experiment [4], -0.115 and -0.524; in experiment [5] it was -0.717 and -1.47; in [6], -0.882 and -0.478. Further, the composite z-score in the experiment on Sam68 (KHDRBS1) was -1.29 and -0.941; in experiment [7] it was -3.33 and -1.51; in experiment [8], -0.455 and -0.884. In experiment [1], the composite Z-score is 0.519 (inactive) and -0.158 (inactive).

Turning to `Cc1ccc(S(=O)(=O)OC[C@@H]2CN3[C@@H](CC[C@@H](C)[C@@H]3c3ccc(Br)cc3)C(=O)O2)cc1`, the composite z-score with Albumin (Bos taurus) is 0.278 and 0.51; in [2] it was 0.062 and 0.0051; in [3], -0.124 and -0.0326; in [4], 0.11 and 0.427; in [5], -0.0886 and 0.315; in experiment [6], -0.162 and 0.565. Besides, the composite z-score was 0.418 and 0.99 with Sam68 (KHDRBS1); 0.251 and 0.327 in experiment [7]; 0.446 and 0.54 in experiment [8]. In experiment [1], the composite Z-score is -0.19 (inactive) and 0.177 (inactive).

Turning to `C=C[C@H](C)[C@H](O)c1ccc(O)c2ccccc12`, the composite z-score with Albumin (Bos taurus) is -0.401 and 0.473; in experiment [2], -0.36 and -0.229; in experiment [3] it was -0.109 and -0.114; in [4] it was 0.137 and 0.349; in experiment [5] it was -0.0769 and 0.283; in [6], -0.055 and -0.15. For the same compound, the composite z-score in the experiment with Sam68 (KHDRBS1) was -0.512 and -0.791; in experiment [7], -0.14 and -0.152; in experiment [8], -1.05 and -0.559. Moreover, the composite Z-score in experiment [1] was 0.0296 (inactive) and -0.906 (inactive).

`C=CC[C@@H](O)c1ccc(OCCO)cc1`: the composite z-score was -0.155 and -0.308 in the experiment with Albumin (Bos taurus); -0.506 and -0.643 in [2]; -0.222 and -0.176 in [3]; 0.492 and 0.807 in experiment [4]; -0.638 and -0.478 in experiment [5]; -0.585 and -0.612 in experiment [6]. The composite z-score is -0.813 and -0.661 with Sam68 (KHDRBS1); -1.56 and -1.81 in experiment [7]; -0.831 and -1.48 in experiment [8]. The composite Z-score in [1] is 0.0022 (inactive) and 0.259 (inactive).

As to `CC(C)N1CC=CC23O[C@@H]4C=CCCOC(=O)C4[C@H]2C(=O)N(C(C)CO)[C@@H]3C1=O` (stereo not given in full), the composite z-score with Albumin (Bos taurus) was -0.579 and 0.131; in [2], -0.222 and -0.215; in experiment [3], 0.502 and -0.221; in experiment [4] it was 0.958 and 0.808; in experiment [5], 1.24 and -0.13; in experiment [6] it was 0.866 and -0.361. Also, the composite z-score in the experiment on Sam68 (KHDRBS1) is 0.967 and -0.516; in experiment [7], -2.61 and -1.23; in experiment [8], 0.0938 and -1.42. The composite Z-score in [1] was 0.238 (inactive) and 0.848 (inactive).
